A short description of assay [1]: NFkB reporter suppression in cystic fibrosis bronchial cells – cell-based, uHTS hits, panel, cytotoxicity readout, dose response (AID 624344). Particulars: CF bronchial epithelial cells, PAF-induced NFkB reporter inhibition, with PAF, run 1; at 79 µM (top of the series) unless noted.
Test in assay [2]: as above
Particulars: CF bronchial epithelial cells, PAF-induced NFkB reporter inhibition, with PAF, run 2; at 79 µM (top of the series) unless noted.

In general, inhibition refers to the relative decrease from the control value, in per cent.

Take `CC1(Cc2ccc(Cl)cc2)C(=O)Nc2ccc(-c3cccnc3)cc21` (stereo not drawn): the figures for the inhibition in assay [1] and in assay [2] were 107% and 102%, respectively.
For `COc1ccc(N(CCCN2C(=O)c3cccc4cccc(c34)C2=O)C(=O)c2ccncc2)cc1` the same measures were 5.78% and 45.8%.
The matching figures for `Nc1ncc(-c2ccccc2)c(-c2ccc(O)cc2O)n1`: 100% and 112%.
As to `C[C@@H]1CC=C[C@H]2[C@H]1C(=O)N(Cc1ccccc1)[C@H]2c1ccc2ccccc2c1Br`, the inhibition in assay [1] was 110%; in assay [2], 93.6%.
The matching figures for `Oc1ccc(Br)cc1-c1nc2cnccn2c1NC1CCCC1`: 101% and 97.8%.
With `CC(=O)Nc1ccc(-c2ccnc3c2CC(C(=O)NCc2ccco2)O3)cc1` (stereo not drawn), the inhibition was found to be 70% in assay [1] and 78% in assay [2].
In the case of `c1ccc2c(c1)Nc1ccncc1S2`, the figures for the inhibition in assay [1] and in assay [2] were 114% and 106%, respectively.
For `O=C(/C=C/c1cccc([N+](=O)[O-])c1)NC(=S)Nc1ccc(CN2CCOCC2)cc1` the same measures were 100% and 112%.
For `Cc1nnc(Sc2nc3ccccc3o2)c2ccccc12` the same measures were 98.3% and 107%.
Regarding `O=C(OC1CCOC1=O)c1ccccc1C(=O)c1ccc(Cl)c([N+](=O)[O-])c1` (stereo not drawn), the inhibition in assay [1] is 98.5%; in assay [2], 105%.
The matching figures for `O=c1c(-c2c(O)cc(O)c3c2O[C@H](c2ccc(O)cc2)CC3)c(-c2ccc(O)cc2)oc2cc(O)cc(O)c12`: 105% and 102%.
The matching figures for `COc1ccc2[nH]c(=O)c3c(c2c1)OC(C)(C)C=C3`: 105% and 117%.
For `CCN1CCN(Cc2ccc(NC(=O)c3ccc(C)c(NC(=O)c4ccno4)c3)cc2C(F)(F)F)CC1` the same measures were 105% and 83.4%.
For the molecule `Cc1ccc(S(=O)(=O)Nc2cccc3cccnc23)c([N+](=O)[O-])c1`, the inhibition in assay [1] is 101% [at 39.5 µM]; in assay [2], 94.2% [at 39.5 µM].

The values above are taken from PubChem BioAssay.
